{"source": "PubChem BioAssay AID588651", "about": "(The Scripps Research Institute Molecular Screening Center, 2011)", "note": "The source made the active and inactive calls. Cut-off read from the data, not from the text of the source: active = inhibition above about 65%; inactive = the rest."}
{"test_system": "Antitargets", "test": "Fam108b inhibitors and proteome off-target selectivity – biochemical, gel-based ABPP, recombinant soluble Fam108b, HTS hits, complex proteome, late-stage follow-up (AID 588651);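 note: Fam108b spiked into mouse brain membrane proteome; tested at 20 µM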", "details": "FP-rhodamine labeling in proteome"}
{"smiles": "Cc1ccccc1N1C(=O)/C(=C/c2ccco2)C(=O)NC1=S", "outcome": "inactive"}
{"smiles": "NC(Cc1cc(O)c(O)cc1O)C(=O)O", "note": "(stereo not drawn)", "outcome": "inactive"}
{"smiles": "C[n+]1c(-c2ccccc2)c2cc(N)ccc2c2ccc(N)cc21", "outcome": "inactive"}
